The record followed here is PubChem BioAssay (NCATS).

Inconclusive results are not listed. Entries that show only a call come without a potency. Activity calls are given as the source filed them. The call rests on the fitted dose curve; in most records, active means well fitted inhibition curve with a large enough effect; inconclusive means small, poorly fitted or top-dose-only effect; inactive means flat fitted curve, though single readings scatter.
Potency means the concentration at half of the fitted maximal effect.

This experiment relates to Zika virus NS2B-NS3 protease. The experiment in a line: Primary screen GU AMC qHTS for Zika virus inhibitors (AID 1347154). Further: nearly all actives have a fitted effect of over 70% in size. Particulars: Zika NS2B-NS3 unlinked protease, AMC fluorogenic substrate; series mostly up to 54.1 µM. In outline:
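Unlinked Zika NS2B hydrophilic domain–NS3 protease complex at 25 nM in 10 mM Tris-HCl pH 8.0, 0.01% Tween 20, with an AMC peptide substrate. Fluorescence change (340/450 nm) over 15 min at room temperature, normalized to controls, fitted to 4-parameter Hill.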
Regarding `CN=C(N)NC(=O)Nc1c(C)cccc1C`, the Potency result is “inactive”.

Take `Nc1ncnc2c1ncn2Cc1c(F)cccc1Cl`: the Potency entry was “inactive”.

Turning to `CCOC(=O)CN1CCCC1=O`, the Potency result was “inactive”.

Consider `CCOc1ccccc1OCC1CNCCO1` (stereo not given), for which the Potency entry was “inactive”.

As to `CCOCCn1c(C2CCN(CCc3ccc(C(C)(C)C(=O)O)cc3)CC2)nc2ccccc21`, the Potency result was “inactive”.

On to `Oc1ccc(CCNCCCCCCNCCc2ccccc2)cc1O`, for which the Potency entry was “inactive”.

As to `CCOC(=O)NNc1nncc2ccccc12`, the Potency entry was “inactive”.

With `CC1c2ccccc2CN1NC(=O)c1ccc(Cl)c(S(N)(=O)=O)c1` (stereo not given), the Potency result was “inactive”.

Regarding `C[C@@H]1C[C@H]2[C@@H]3CCC4=CC(=O)C=C[C@]4(C)[C@@]3(F)[C@@H](O)C[C@]2(C)[C@@]1(O)C(=O)COC(=O)c1ccncc1`, the Potency result was “inactive”.

`Cc1cc(C(C)(C)C)c(O)c(C(C)(C)C)c1`: the Potency entry was “inactive”.

For the molecule `CC(C)NCCCC1(C(N)=O)c2ccccc2-c2ccccc21`, the Potency entry is “inactive”.

`Oc1ccccc1-c1nnco1`: the Potency result is “inactive”.

As for `Cc1cc(=O)oc2cc(O[C@@H]3SC[C@@H](O)[C@H](O)[C@H]3O)ccc12`, the Potency result was “inactive”.

Regarding `O=C1CC2(CCCC2)CC(=O)N1CCNCC1COc2ccccc2O1` (stereo not given), the Potency result was “inactive”.

For the molecule `O=C(O)c1ccccc1Nc1cc(Cl)ccc1C(=O)O`, the Potency result was “inactive”.

For `COC(=O)CCCCC(CCSS/C(CCO)=C(\C)N(C=O)Cc1cnc(C)nc1N)SC(C)=O` (stereo not given), the Potency result was “inactive”.

On to `O=C(OCC(COC(=O)c1cccnc1)(COC(=O)c1cccnc1)COC(=O)c1cccnc1)c1cccnc1`, for which the Potency result was “inactive”.

In the case of `C1N2CN3CN1CN(C2)C3`, the Potency entry was “inactive”.

For the molecule `O=C(c1cc(O)c(O)c(O)c1)c1ccc(O)c(O)c1O`, the Potency is 891 nM (active).

On to `CN1Cc2cc(C(=O)N3CCC(C4CCNCC4)CC3)ccc2N[C@@H](CC(=O)O)C1=O`, for which the Potency result was “inactive”.
